Screen size: about 330,000 compounds; about 10,000 (3%) were called active.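 The calls were made as follows: active = inhibition of at least 50% at 8 µM in the primary screen; inactive = the rest.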 What follows is part of a selection rich in actives, with near analogues and random picks from the rest.
Each compound was assayed against Protein Mdm4 (Homo sapiens) + E3 ubiquitin-protein ligase Mdm2 (Homo sapiens) (UniProt O15151+Q00987) (assay: inhibitors of human Mdm2-MdmX association, primary screen, cell-based, luminescence, split luciferase, SaOS-2, uHTS (AID 485346)). Settings: SaOS-2 split-luciferase Mdm2/MdmX complementation, at 8 µM, stronger effect = higher value.
Chain of Protein Mdm4 (Homo sapiens) + E3 ubiquitin-protein ligase Mdm2 (Homo sapiens) (O15151 whole entry, looked up): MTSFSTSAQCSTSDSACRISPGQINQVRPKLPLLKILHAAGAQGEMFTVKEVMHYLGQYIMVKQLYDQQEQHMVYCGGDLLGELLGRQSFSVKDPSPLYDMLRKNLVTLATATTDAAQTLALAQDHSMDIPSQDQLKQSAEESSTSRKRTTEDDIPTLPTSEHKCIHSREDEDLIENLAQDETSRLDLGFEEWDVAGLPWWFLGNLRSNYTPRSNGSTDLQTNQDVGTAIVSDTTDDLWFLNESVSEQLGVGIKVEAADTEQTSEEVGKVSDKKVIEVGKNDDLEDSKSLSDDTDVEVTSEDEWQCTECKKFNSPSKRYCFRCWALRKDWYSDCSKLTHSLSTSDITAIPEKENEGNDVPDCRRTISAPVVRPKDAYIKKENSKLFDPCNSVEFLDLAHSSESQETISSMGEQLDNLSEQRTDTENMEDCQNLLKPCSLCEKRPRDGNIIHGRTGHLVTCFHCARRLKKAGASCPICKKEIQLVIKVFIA
Chain of Protein Mdm4 (Homo sapiens) + E3 ubiquitin-protein ligase Mdm2 (Homo sapiens) (Q00987 whole entry, looked up): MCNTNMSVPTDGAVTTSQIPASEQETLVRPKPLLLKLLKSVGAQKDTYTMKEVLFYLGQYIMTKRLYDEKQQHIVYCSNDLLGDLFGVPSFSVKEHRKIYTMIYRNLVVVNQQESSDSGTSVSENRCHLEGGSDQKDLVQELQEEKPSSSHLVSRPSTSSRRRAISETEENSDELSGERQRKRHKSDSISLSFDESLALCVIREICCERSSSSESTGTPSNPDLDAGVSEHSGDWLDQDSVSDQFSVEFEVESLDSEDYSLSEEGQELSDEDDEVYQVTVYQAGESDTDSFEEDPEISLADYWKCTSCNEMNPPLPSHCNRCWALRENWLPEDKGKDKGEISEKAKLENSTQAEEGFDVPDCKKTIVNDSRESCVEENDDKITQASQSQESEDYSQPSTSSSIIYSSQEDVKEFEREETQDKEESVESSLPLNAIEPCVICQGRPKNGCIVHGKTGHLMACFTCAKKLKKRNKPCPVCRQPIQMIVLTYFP

inhibition, inactive:
Cc1ccc(C(=O)O)cc1NC(=O)c1ccc(Cn2nc(C)c(Cl)c2C)o1 2.65%, Cn1nnnc1SCC(=O)Nc1sccc1C(N)=O 0.655%, O=C(/C=C/c1ccccc1[N+](=O)[O-])OCC(=O)N1CCCC1 15%, C=CC[C@@H](Cc1ccc(F)cc1)C(=O)OC[C@H]1CCCN1C(=O)[C@H](CC=C)CC(=O)N(CCO)Cc1ccccc1 38.8%, CC(C)CC(NC(=O)C1CCCN1C(=O)[C@@H](C)NC(=O)OCc1ccccc1)C(=O)NCC(N)=O (stereo partly specified) -21.6%, CCCCn1c(N)c(N(CCC(C)C)C(=O)COC(=O)c2ccc(CC)cc2)c(=O)[nH]c1=O 5.72%, CCN1C(=O)/C(=C\N2CCOCC2)SC1=S 7.76%, COc1ccccc1-c1nnc2n1N=C(c1ccc(OC(F)F)c(OCC3CC3)c1)CS2 23.3%, Cc1ccc(NC(=O)Cn2nnc(C(=O)NCc3ccco3)c2N)c(C)c1 11.7%, O=C1NC(c2ccccc2)Oc2ccccc21 (stereo unspecified) 12.9%, Cc1nonc1OCCn1nnnc1N 6.95%, Cc1cc(S(=O)(=O)N2CCOCC2)ccc1OCC(=O)Nc1cccc(C(F)(F)F)c1 23.2%, CN(C)CCCSc1ccccc1NC(=O)/C=C/c1ccccc1 -28.9%, COC(=O)c1cc(OCC(=O)NC2CCCc3ccccc32)cc(C(=O)OC)c1 (stereo unspecified) 1.41%, COc1ccc(-c2cc3ncccc3cn2)cc1 -99.3%, COc1ccc(NS(=O)(=O)c2cc(NC(=O)COc3ccccc3F)ccc2OC)cc1 14.4%, CC(=O)C1=C(C)NC2=C(C(=O)CC(C)(C)C2)C1C (stereo unspecified) 14.7%, CCCCn1c(N)c(N(CC)C(=O)/C=C/c2ccco2)c(=O)[nH]c1=O 15.3%, CC1=C(C(=O)OCc2ccccc2)C(c2ccc(C(F)(F)F)cc2)NC(=O)N1CCCCCC(=O)O (stereo unspecified) 4.93%, CCOc1cc(NC(=S)NCc2ccco2)c(OCC)cc1NC(=O)c1ccco1 9.15%, CN=c1scc(-c2cc(OC)ccc2OC)n1/N=C/c1c(C)[nH]c2ccccc12 20.3%, O=C(NCc1nnc(SCC(=O)N2CCCCCC2)o1)c1ccc(F)cc1 10.6%, Cc1cccc(C(=O)Nc2ccc(Oc3cnccn3)cc2)c1 -15.7%, COc1ccc(-c2nnc(SC(C)C(=O)NC3CC3)o2)cc1 (stereo unspecified) 19.9%, O=C(Cc1ccc2c(c1)CCCC2)Nc1ccccc1Cl -28.4%, CN(C)CCn1c(=S)[nH]c2ccc(Cl)cc2c1=O 8.17%, COc1ccc(Cl)cc1NC(=O)CN(C)C(=O)c1cc2ccccc2cc1OC 29.4%, Cc1ccc(S(=O)(=O)NCC(=O)Nc2ccc3c(c2)OCCO3)cc1 10%, COc1ccccc1NC(=O)CCCc1c[nH]c2ccccc12 -3.5%, CCOC(=O)CC(=O)CSc1nc(-c2ccccc2)cc(-c2ccc(Cl)cc2)c1C#N 17%, COc1ccc(CCNC(=O)CSc2nc(C)nc3c2oc2ccccc23)cc1OC -0.689%, O=C(O)CCCn1c(=O)c2cccn2c2ccc(F)cc21 4.87%, CCN(CC)CCn1cnc2c1c(=O)[nH]c(=O)n2Cc1ccccc1 14.5%, COc1ccc(CNC(=O)[C@H](Cc2c[nH]c3ccccc23)NC(C)=O)cc1OC 10.9%, CC(OC(=O)CCc1nc(=O)c2ccccc2n1C)C(=O)NCc1ccc2c(c1)OCO2 (stereo unspecified) -11.9%, Cc1ccc2nc(-c3ccncc3)cc(C(=O)Nc3ccc(OC(F)F)cc3)c2c1 37.3%, COC(=O)[C@@H]1C[C@@]2(O)[C@@H](O)[C@@H](O)[C@@H](O)C[C@H]2N1Cc1ccc(C)s1 10.5%, CN(C)c1ccc(/C=C/C(=O)c2ccc(O)cc2)cc1[N+](=O)[O-] 11.6%, O=C(CN1CCN(C2CCS(=O)(=O)C2)CC1)N1N=C(c2ccc(Cl)cc2)CC1c1ccco1 (stereo unspecified) 26.2%, O=c1ccc2cc(S(=O)(=O)NCCCc3ccccc3)ccc2[nH]1 23.1%, CSc1nc2ccc(NC(=O)c3c(F)cccc3F)cc2s1 -79.2%, Cc1nc(N2CCN(c3ccccn3)CC2)c2c(C)c(C(=O)Nc3ccc(F)cc3)sc2n1 35.2%, Cc1cc(C)c(C#N)c(SCC(=O)Nc2ccccc2)n1 -38.3%, Cc1ccc(C(=O)NN(CCC#N)C2=NS(=O)(=O)c3ccccc32)cc1 6.64%, NC(=O)c1cc2ccccc2o/c1=N/NC(=O)c1cccc(F)c1 1.22%, Cc1ccc(S(=O)(=O)NCC(=O)N(CC(=O)NC2CCCCC2)Cc2ccco2)cc1 -4.29%, Cc1nc2ccccc2nc(=O)c1NNc1ccc([N+](=O)[O-])cc1 -2.46%, OC(CN=c1sc2ccccc2n1CC(O)COc1ccccc1)COc1ccccc1 (stereo unspecified) 33.4%, CCC(C)NC(=O)c1ccc(N2CCC3(CC2)OCCO3)c([N+](=O)[O-])c1 (stereo unspecified) 10.6%, COc1ccc(-c2sc3ccccc3c2-c2ccc(OCCN3CCOCC3)cc2)cc1 28.3%, COc1cc2c(cc1OC)CN(C(=O)c1cc(S(=O)(=O)N3CCCCC3)ccc1Cl)CC2 20.3%, O=C(c1ccc(-n2cnnn2)cc1)N1CCN(C(c2ccccc2)c2ccccc2)CC1 12.3%, Cc1nn(Cc2ccc(Cl)cc2)c(Cl)c1/C=N/NC(=O)c1cccnc1 -2.65%, CCCn1nc(C(=O)NNC(=O)CSCC(=O)Nc2cc(C)on2)c2ccccc2c1=O -23.6%, Cc1c(Br)c([N+](=O)[O-])nn1C(C)C(=O)Nc1nccs1 (stereo unspecified) 9.97%, CC(C)(C)Cc1nnc(NC(=O)c2cc(-c3ccccc3)nc3ccccc23)s1 -22%, C/C(=N\NC(=O)c1ccc(C)cc1)C1C(=O)c2ccccc2C1=O 1.09%, N#Cc1cccc(NC(=O)C2CCCN(C(=O)c3ccc(Cl)cc3)C2)c1 (stereo unspecified) 27.2%, O=C1Nc2ccc([N+](=O)[O-])cc2C1=Nc1cccc(CO)c1 30.4%, N#Cc1ccc(Oc2cc(C(F)(F)F)nc(-c3ccccn3)n2)cc1 11.2%, O=C1CN(C(=O)c2ccccc2F)C(c2ccc(F)cc2)c2cc(F)ccc2N1 (stereo unspecified) -22.4%, O=P(O)(CN1CCCCCC1)C1Cc2ccccc2C1 10.7%, COC(=O)CSc1nc2ccccc2c(=O)n1Cc1ccccc1 1.48%, CC(Nc1nc(N2CCOCC2)nc2ccccc12)c1ccccc1 (stereo unspecified) -0.119%, COc1ccc(/C=C(/CC(=O)Nc2ccc(C)cc2)c2nc3ccccc3s2)cc1 -25.3%, CCCCOc1ccc(C(=O)N/C(=C/C=C/c2ccccc2)C(=O)N2CCOCC2)cc1 -5.91%, O=C(CN1CCC(NC(=O)C2CC2)CC1)Nc1ccccc1[N+](=O)[O-] 15.4%, COc1ccccc1C(=O)Nc1ccc(C)c(S(=O)(=O)N2CCCCC2)c1 15%, CCS(=O)(=O)c1ccc2c(c1)N(S(=O)(=O)c1ccccc1)CC(C(=O)O)O2 (stereo unspecified) -32%, CCn1c(/C=C/c2ccc([N+](=O)[O-])o2)nc2ccccc2c1=O 46.9%, CCNCCC(=O)N1c2ccccc2Sc2ccc(NC(=O)OCC)cc21 11.1%, COc1ccc(-c2cn3ccc(C)cc3n2)cc1 33.6%, CC(C)(Oc1ccc(Cl)cc1)C(=O)OCC(=O)NCCc1ccc(S(N)(=O)=O)cc1 -3.95%, CN(C)c1nc2n(c(=O)n1)CCO2 -0.85%, CCOC(=O)CCCNC(=O)COC(=O)c1cc(Br)c(Br)s1 12%

inhibition, active:
O=C(NC(=O)c1ccccc1N1CCCCC1)Nc1ccc(Br)cc1 51.5%, CN1CCN(c2ccccc2NC(=O)COc2ccc(C3CCCCC3)cc2)CC1 51.3%, C=CCSc1nsc(NC(=O)Nc2cccc(C(C)=O)c2)n1 94.3%, COc1cccc2sc(NNC(=O)c3nc4ccccc4s3)nc12 59.4%, CC(=O)Nc1ccc(NC(=O)C(C)OC(=O)c2ccccc2C(=O)c2ccc(Cl)c([N+](=O)[O-])c2)cc1 (stereo unspecified) 98.6%, CC1(C)Cc2nc3sc4c(SCC(=O)NC(c5ccccc5)c5ccccc5)ncnc4c3cc2CO1 71.8%, CC[C@H]1CN2CCc3cc(OC)c(OC)cc3[C@@H]2C[C@@H]1C[C@H]1NCCc2cc(OC)c(OC)cc21 91.7%, Cc1ccc(C(=O)N/C(=C/c2ccc(-c3cccc([N+](=O)[O-])c3)o2)C(=O)NCCCN(C)C)cc1 78.3%, Cc1nc(N2CCN(c3ccccn3)CC2)c2c(C)c(C(=O)Nc3ccc(F)c(Cl)c3)sc2n1 61.2%, COc1cccc(-n2c(SCC(=O)NC3CCCCC3)nc3n[nH]c(C)c3c2=N)c1 53.3%, CCOc1ccc(-c2cc(C(=O)N/N=C/c3ccc(O)cc3)c3ccccc3n2)cc1 76.9%, COc1ccc2nc(Nc3nc4ccc(NC(C)=O)cc4s3)sc2c1 79.7%, Nc1ccc(C(=O)Nc2ccccc2N)cc1 54.8%, Cc1cccc(CS(=O)(=O)c2ncc(Cl)c(C(=O)Nc3ccc(F)cc3)n2)c1 82.1%, CCOc1cc(NC(=O)c2ccco2)c(OCC)cc1NC(=O)COc1ccccc1 55.2%, Cc1ccc(C(=O)NNC(=O)c2cc3cc4ccccc4nc3s2)cc1 55.3%

From PubChem BioAssay AID485346 (Sanford-Burnham Center for Chemical Genomics, 2010)
